Data reported in the supplement of paper PMC12350171.
Counter-ions that a name gives are not always drawn.

Legend:
Conditions in all cases: 20 µM
[1] = system: Salmonella enterica typhimurium; experiment: growth AUC normalised to DMSO control (fraction of control); higher = less growth inhibition, active = hit call of the paper
In short: (§1)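 Pathogens passaged twice anaerobically were inoculated at a starting OD578 of 0.01 into pre-reduced mGAM plates with drug at 20 μM and 1% DMSO, sealed with breathable membranes. Haemophilus parainfluenzae medium was supplemented with hemin and NAD. OD578 was read hourly for 24 h, with three biological replicates. Growth-curve AUC was computed by the trapezoidal rule up to the exponential-to-stationary transition and normalised to DMSO controls on the same plate.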

Shigella flexneri = experiment: as above
In short: as §1

Vibrio cholerae = experiment: as above
In short: as §1

[2] = system: Yersinia pseudotuberculosis; experiment: as above
In short: as §1

P. vulgatus RND KO = experiment: growth AUC normalised to DMSO control (median) (fraction of control); higher = less growth inhibition, active = hit call of the paper
In short: (§2)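 Strains were passaged twice overnight without oxygen, then grown in mGAM in 96-well plates with each approved-drug library compound at 20 μM and 1% DMSO, starting at OD578 0.01. OD578 was read hourly for 24 h inside an anaerobic incubator. Curves were truncated at entry into stationary phase, and the trapezoidal-rule area under the curve was normalised to same-plate vehicle wells. The value is the median across three biological replicates.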

P. vulgatus WT = experiment: as above
In short: as §2

[3] = system: S. enterica typhimurium WT; experiment: as above
In short: as §2

[4] = system: S. enterica typhimurium tolC KO; experiment: as above
In short: as §2

Measured: growth AUC normalised to DMSO control
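For growth AUC normalised to DMSO control (median) in this document: active when median AUC fell below 0.1.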

CCN[C@H]1C[C@H](C)S(=O)(=O)c2sc(S(N)(=O)=O)cc21 [Dorzolamide hydrochloride]
inactive: [1] 1.02 | Shigella flexneri 1.04 | Vibrio cholerae 1.04 | [2] 1.03 | P. vulgatus RND KO 1.05 | P. vulgatus WT 1.05 | [3] 1 | [4] 1.01

CC(C)[C@H](N)C(=O)OCCOCn1cnc2c(=O)nc(N)[nH]c21 [Valacyclovir hydrochloride]
inactive: [1] 0.993 | Shigella flexneri 1.03 | Vibrio cholerae 0.995 | [2] 1.01 | P. vulgatus RND KO 0.999 | P. vulgatus WT 1.02 | [3] 1 | [4] 1.02

OCCN1CCN(CCCN2c3ccccc3Sc3ccc(Cl)cc32)CC1 [Perphenazine]
inactive: [1] 0.99 | Shigella flexneri 0.975 | Vibrio cholerae 0.91 | [2] 1.01 | P. vulgatus RND KO 1.01 | P. vulgatus WT 0.989 | [3] 1 | [4] 0.929

NCc1ccccc1CC(=O)N[C@@H]1C(=O)N2C(C(=O)O)=C(CSc3nnnn3CC(=O)O)CS[C@H]12 [Ceforanide]
active: [1] 0.00985 | Shigella flexneri 0.0434 | Vibrio cholerae 0.0984 | [2] 0.023 | P. vulgatus RND KO 0.00761 | P. vulgatus WT 0.014 | [3] 0.00887 | [4] 0.00597

C[C@H](CCC(=O)O)[C@H]1CC[C@H]2[C@@H]3[C@H](O)C[C@@H]4C[C@H](O)CC[C@]4(C)[C@H]3CC[C@]12C [Chenodiol]
inactive: [1] 0.991 | Shigella flexneri 0.96 | Vibrio cholerae 0.988 | [2] 1.01 | P. vulgatus RND KO 0.922 | P. vulgatus WT 0.94 | [3] 0.998 | [4] 1.01

COc1ccc2cc([C@@H](C)C(=O)O)ccc2c1 [(R) Naproxen sodium salt]
inactive: [1] 1.02 | Shigella flexneri 1.08 | Vibrio cholerae 1.06 | [2] 1.03 | P. vulgatus RND KO 1.06 | P. vulgatus WT 1.07 | [3] 1 | [4] 1.02

CCc1cc(C(N)=S)ccn1 [Ethionamide]
inactive: [1] 0.991 | Shigella flexneri 0.963 | Vibrio cholerae 0.998 | [2] 0.975 | P. vulgatus RND KO 1 | P. vulgatus WT 0.986 | [3] 0.996 | [4] 0.994

CCN(CCCc1ccccc1)CCCc1ccccc1 [Alverine citrate salt]
inactive: [1] 0.985 | Shigella flexneri 0.966 | [2] 0.971 | P. vulgatus RND KO 1.02 | P. vulgatus WT 1.03 | [3] 1 | [4] 0.961
active: Vibrio cholerae 0.841

CCN(CCCCOC(=O)c1ccc(OC)c(OC)c1)C(C)Cc1ccc(OC)cc1 (stereo not given) [Mebeverine hydrochloride]
inactive: [1] 1.01 | Shigella flexneri 1.03 | Vibrio cholerae 1.02 | [2] 1.01 | P. vulgatus RND KO 1.01 | P. vulgatus WT 1.01 | [3] 1 | [4] 0.934

CC(=O)O[C@H]1C[C@@H]2CC[C@@H]3[C@H](CC[C@@]4(C)[C@H]3C[C@H]([N+]3(C)CCCCC3)[C@@H]4OC(C)=O)[C@@]2(C)C[C@@H]1N1CCCCC1 [Vecuronium bromide]
inactive: [1] 1.01 | Shigella flexneri 0.979 | Vibrio cholerae 1.01 | [2] 1.02 | P. vulgatus RND KO 0.955 | P. vulgatus WT 0.998 | [3] 1 | [4] 1

C[C@H]1C[C@H]2[C@@H]3CCC4=CC(=O)C=C[C@]4(C)[C@@]3(F)[C@@H](O)C[C@]2(C)[C@@]1(O)C(=O)CO [Betamethasone]
inactive: [1] 0.985 | Shigella flexneri 0.957 | Vibrio cholerae 0.979 | [2] 0.988 | P. vulgatus RND KO 0.986 | P. vulgatus WT 0.98 | [3] 1 | [4] 0.991

Clc1ccc2c(c1)CCc1cccnc1C2=C1CCNCC1 [Desloratadine]
inactive: [1] 1.02 | Shigella flexneri 0.975 | Vibrio cholerae 1 | [2] 0.998 | P. vulgatus RND KO 0.959 | P. vulgatus WT 0.961 | [3] 0.988 | [4] 0.996

CCN(CC)Cc1cc(Nc2ccnc3cc(Cl)ccc23)ccc1O [Amodiaquine dihydrochloride dihydrate]
inactive: [1] 0.974 | Shigella flexneri 1.02 | Vibrio cholerae 1 | [2] 0.966 | P. vulgatus RND KO 1 | P. vulgatus WT 0.961 | [3] 0.982 | [4] 1

C=C1c2cccc(O)c2C(O)=C2C(=O)[C@]3(O)C(O)=C(C(N)=O)C(=O)[C@@H](N(C)C)[C@@H]3[C@@H](O)[C@H]12 [Methacycline hydrochloride]
active: [1] 0.00318 | Shigella flexneri 0.0126 | Vibrio cholerae 0.0374 | [2] 0.0389 | P. vulgatus RND KO 0.0122 | P. vulgatus WT 0.00531 | [3] 0.000703 | [4] 0.00224

CN1CCC[C@@H]1CCO[C@](C)(c1ccccc1)c1ccc(Cl)cc1 [Clemastine fumarate]
inactive: [1] 0.999 | Shigella flexneri 0.969 | Vibrio cholerae 0.926 | [2] 1.02 | P. vulgatus RND KO 0.944 | P. vulgatus WT 0.947 | [3] 0.998 | [4] 0.925

CCN(CC)CC(=O)Nc1c(C)cccc1C [Lidocaine hydrochloride]
inactive: [1] 0.999 | Shigella flexneri 1.02 | Vibrio cholerae 1.01 | [2] 1 | P. vulgatus RND KO 1.02 | P. vulgatus WT 1.03 | [3] 0.963 | [4] 0.996

Cc1cn[nH]c1 [Fomepizole]
inactive: [1] 0.996 | Shigella flexneri 0.992 | Vibrio cholerae 0.977 | [2] 0.996 | P. vulgatus RND KO 0.978 | P. vulgatus WT 0.985 | [3] 0.993 | [4] 0.997

c1cnc(N2CCN(Cc3ccc4c(c3)OCO4)CC2)nc1 [Piribedil]
inactive: [1] 1 | Shigella flexneri 1.03 | Vibrio cholerae 0.999 | [2] 1.01 | P. vulgatus RND KO 1.07 | P. vulgatus WT 1.09 | [3] 0.984 | [4] 1

CNNCc1ccc(C(=O)NC(C)C)cc1 [Procarbazine hydrochloride]
inactive: [1] 1 | Shigella flexneri 1.02 | Vibrio cholerae 1 | [2] 0.992 | P. vulgatus RND KO 1.06 | P. vulgatus WT 1.05 | [3] 1.01 | [4] 1

CCOc1nc2cccc(C(=O)O)c2n1Cc1ccc(-c2ccccc2-c2nnn[nH]2)cc1 [Candesartan]
inactive: [1] 1.01 | Shigella flexneri 1.02 | Vibrio cholerae 1.04 | [2] 1.01 | P. vulgatus RND KO 1.01 | P. vulgatus WT 1 | [3] 1.01 | [4] 0.987

Cc1onc(-c2c(Cl)cccc2Cl)c1C(=O)N[C@@H]1C(=O)N2[C@@H]1SC(C)(C)[C@@H]2C(=O)O [Dicloxacillin sodium salt hydrate]
inactive: [1] 0.997 | Shigella flexneri 1.01 | Vibrio cholerae 1 | [2] 1.01 | [3] 1.01
active: P. vulgatus RND KO 0.081 | P. vulgatus WT 0.0487 | [4] 0.00514

CC(C)[N+](C)(CCOC(=O)C1c2ccccc2Oc2ccccc21)C(C)C [Propantheline bromide]
inactive: [1] 0.974 | Shigella flexneri 0.983 | Vibrio cholerae 0.967 | [2] 1 | P. vulgatus RND KO 0.966 | P. vulgatus WT 0.958 | [3] 1 | [4] 0.981

CCC(=O)O[C@]1(C(=O)SCF)[C@H](C)C[C@H]2[C@@H]3C[C@H](F)C4=CC(=O)C=C[C@]4(C)[C@@]3(F)[C@@H](O)C[C@@]21C [Fluticasone propionate]
inactive: [1] 0.996 | Shigella flexneri 1.01 | Vibrio cholerae 1 | [2] 1 | P. vulgatus RND KO 0.998 | P. vulgatus WT 0.988 | [3] 0.993 | [4] 0.998

CO/N=C(\C(=O)N[C@@H]1C(=O)N2C(C(=O)O)=C(COC(N)=O)CS[C@H]12)c1ccco1 [Cefuroxime sodium salt]
active: [1] 0.0484 | Shigella flexneri 0.0576 | Vibrio cholerae 0.0553 | [2] 0.0424 | P. vulgatus RND KO 0.011 | P. vulgatus WT 0.0132 | [4] 0.00393
inactive: [3] 0.342

OCCOCCN1CCN(C2=Nc3ccccc3Sc3ccccc32)CC1 [Quetiapine hemifumarate]
inactive: [1] 0.999 | Shigella flexneri 0.978 | Vibrio cholerae 0.991 | [2] 0.981 | P. vulgatus RND KO 0.946 | P. vulgatus WT 0.91 | [3] 1.01 | [4] 0.977

O=C(O)c1cccnc1Nc1cccc(C(F)(F)F)c1 [Niflumic acid]
inactive: [1] 0.989 | Shigella flexneri 0.998 | Vibrio cholerae 0.897 | [2] 1.01 | P. vulgatus RND KO 0.907 | P. vulgatus WT 0.936 | [3] 1 | [4] 0.961

Nc1nc(O)c2ncn(CCC(CO)CO)c2n1 [Penciclovir]
inactive: [1] 1.01 | Shigella flexneri 1.01 | Vibrio cholerae 1.06 | [2] 1.02 | P. vulgatus RND KO 1.02 | P. vulgatus WT 1.03 | [3] 1 | [4] 0.997

CNC(=C[N+](=O)[O-])NCCSCc1csc(CN(C)C)n1 [Nizatidine]
inactive: [1] 0.998 | Shigella flexneri 0.989 | Vibrio cholerae 0.997 | [2] 1 | P. vulgatus RND KO 1.03 | P. vulgatus WT 1.04 | [3] 1.02 | [4] 0.989

O=C(O)c1cc(-c2ccc(F)cc2F)ccc1O [Diflunisal]
inactive: [1] 0.983 | Shigella flexneri 0.997 | Vibrio cholerae 0.899 | [2] 0.984 | P. vulgatus RND KO 0.999 | P. vulgatus WT 1.07 | [3] 0.973 | [4] 0.943

N#Cc1ccc(C(c2ccc(C#N)cc2)n2cncn2)cc1 [Letrozole]
inactive: [1] 1.01 | Shigella flexneri 1 | Vibrio cholerae 0.989 | [2] 0.999 | P. vulgatus RND KO 1.01 | P. vulgatus WT 1.01 | [3] 1.01 | [4] 1
